# Measurements published in PubChem BioAssay.
# Calls of active or inactive are those of the source.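 Rule for the calls, unless noted: active = inhibition of the reporter signal at or above 50%; inactive = inhibition below 50%.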
# Assays:
# [1] = inhibitors of TNFa-induced NFkB p65 translocation, primary screen, imaging, HUVEC, MLSMR starter and 10KST1 sets (AID 438;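 active = inhibition above 20% together with a positive visual image hit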;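 note: compound added about 3h40 before a 20 min TNFalpha stimulation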;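 for inhibition: signal is the nuclear over cytoplasmic p65 intensity ratio per well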); conditions: HUVEC TNFa-induced p65 nuclear translocation; cell count: measured here: nuclei count (cytotoxicity indicator), at 2.08 µM; inhibition: at 2 µM, stronger effect = higher value, 0% TNFa-plus-vehicle, 100% no-TNFa wells
# [2] = reduction of polyQ htt aggregates in cells – imaging, exon1htt(103Q)mCFP cells, high-content imaging, primary screen (AID 483;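 active = visual image review flags a hit and inhibition of aggregation exceeds 20%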;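 note: compound exposure lasted 3 days before fixation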;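 for nuclei count: percent of the per-plate median nuclei count of sample wells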); conditions: exon1htt(103Q)mCFP cell line, aggregate imaging, at 2 µM; inhibition of aggregation: stronger effect = higher value; nuclei count: measured here: cell count, toxicity
# [3] = endothelial E-selectin expression blockers – imaging, HUVEC, immunofluorescence, MLSMR starter and 10KST1 sets, primary screen (AID 487;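 active = visually confirmed hit in the image check and inhibition above 20%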;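 for inhibition: signal is fraction of cell area covered by stained E-selectin grains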;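 for nuclei count: 100% = median nuclei count of all wells on the same plate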); conditions: HUVEC TNFalpha-induced E-selectin immunofluorescence imaging, at 2 µM; inhibition: stronger effect = higher value; nuclei count: measured here: cell number, toxicity
# [4] = target: Voltage-gated potassium channel subunit beta-2 (Rattus norvegicus) (UniProt P62483); experiment: inhibitors of rat Kvbeta2 reductase activity – biochemical, NADPH fluorescence, primary screen (AID 622;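 active = fluorescence slope higher than the sample average by over 3 SD, cut at about -0.22 in these data, passing the limit was not always enough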;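 note: slope of raw intensity against log time taken from 70 to 1610 s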); conditions: recombinant KvBeta, 4-cyanobenzaldehyde reduction, at 10 µM, stronger effect = higher value
# Voltage-gated potassium channel subunit beta-2 (Rattus norvegicus), sequence (P62483 whole entry, looked up): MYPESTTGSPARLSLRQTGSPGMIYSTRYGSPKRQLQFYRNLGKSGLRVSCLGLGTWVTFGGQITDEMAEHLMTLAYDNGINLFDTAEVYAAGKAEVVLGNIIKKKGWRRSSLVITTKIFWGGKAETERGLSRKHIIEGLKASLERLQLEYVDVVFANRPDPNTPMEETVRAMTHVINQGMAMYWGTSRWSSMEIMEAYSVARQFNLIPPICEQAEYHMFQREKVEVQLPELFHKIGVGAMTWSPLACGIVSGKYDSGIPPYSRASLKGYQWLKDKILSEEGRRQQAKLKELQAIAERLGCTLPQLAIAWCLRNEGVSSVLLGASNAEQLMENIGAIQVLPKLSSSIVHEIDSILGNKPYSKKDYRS
# [5] = target: Voltage-gated potassium channel subunit beta-2 (Rattus norvegicus) (UniProt P62483); experiment: enhancers of rat Kvbeta2 NADPH turnover – biochemical, NADPH fluorescence, primary screen (AID 623;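 active = NADPH fluorescence slope more negative than the mean of all samples by about 3 SD, 99.7% confidence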;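 note: fluorescence intensity change per second fitted from 20 to 320 s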); conditions: Recombinant KvBeta, NADPH fluorescence decrease slope, 10 min; at 10 µM; stronger effect = lower value
# [6] = target: Alpha-2C adrenergic receptor (Homo sapiens) (UniProt P18825); experiment: compounds altering alpha2C-coupled GIRK flux – cell-based, HEK293 alpha2C/GIRK1/2, thallium flux, primary screen (AID 624;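 active = fluorescence slope after compound addition differing from the mean of all screened samples at 99.7% confidence, in either direction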;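 note: slope of fluorescence ratio to pre-addition baseline per second over 15 to 24 s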); conditions: thallium flux BTC fluorescence, at 10 µM, actives lie on both sides
# Alpha-2C adrenergic receptor (Homo sapiens), sequence (P18825 whole entry, looked up): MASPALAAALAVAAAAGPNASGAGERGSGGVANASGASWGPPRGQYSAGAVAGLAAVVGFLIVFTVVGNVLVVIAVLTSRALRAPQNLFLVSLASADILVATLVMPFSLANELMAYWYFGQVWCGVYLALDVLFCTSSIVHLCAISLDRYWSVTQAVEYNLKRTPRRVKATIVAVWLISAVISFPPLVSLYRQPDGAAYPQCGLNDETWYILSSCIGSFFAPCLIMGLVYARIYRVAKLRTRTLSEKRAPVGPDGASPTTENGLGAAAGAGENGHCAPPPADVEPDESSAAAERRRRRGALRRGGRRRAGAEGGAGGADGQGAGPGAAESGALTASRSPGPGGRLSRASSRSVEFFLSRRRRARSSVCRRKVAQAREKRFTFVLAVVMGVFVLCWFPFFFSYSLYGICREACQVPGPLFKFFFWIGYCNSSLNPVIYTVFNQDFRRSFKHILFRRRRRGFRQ
# [7] = blockers of RIG-like receptor reporter activation – cell-based, Sendai virus stimulus, luciferase, 10K MLSCN set, TLR/RLR signaling modifier project, primary screen (AID 602276;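 active = inhibition at or above 50% at 10 µM; inactive = inhibition below 50%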;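 note: firefly luciferase from ISG56 promoter only with Renilla not read in this screen; 0% = Sendai virus plus DMSO and 100% = medium plus DMSO without virus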); conditions: HEK293 RL24 IRF3 luciferase reporter, at 10 µM, stronger effect = higher value
# [8] = TLR3 IRF3 reporter activation blockers – cell-based, poly I:C stimulus, luciferase, 10K MLSCN set, primary screen (AID 602277); conditions: HEK293-TLR3 RL24 IRF3 luciferase reporter, at 10 µM, stronger effect = higher value
Compound,cell count [1],inhibition [1],inhibition of aggregation [2],nuclei count [2],inhibition [3],nuclei count [3],fluorescence slope [4],NADPH fluorescence slope [5],slope [6],inhibition [7],inhibition [8]
Oc1c(C(c2ccccc2)N2CCc3ccccc3C2)sc2ncnn12 (stereo not drawn),651,1.3% (inactive),-23.6% (inactive),111%,-25.4% (inactive),117%,-0.618 (inactive),-3.4e-05 (inactive),0.00688 (inactive),12.6% (inactive),30.7% (inactive)
CN(C)C(=O)N1CCCC(C(=O)NCc2ccccc2)C1 (stereo not drawn),606,-3.9% (inactive),-1.5% (inactive),84%,-50.4% (inactive),112%,-0.341 (inactive),-2.4e-05 (inactive),0.00548 (inactive),40.6% (inactive),25.4% (inactive)
Cc1ccc(Cn2c(NCCc3ccccc3)nc3c2c(=O)n(C)c(=O)n3C)cc1,368,6.8% (inactive),6.1% (inactive),98.7%,-203% (inactive),108%,-0.597 (inactive),-6.3e-06 (inactive),0.00517 (inactive),34.6% (inactive),29.6% (inactive)
CCCCC(=O)NCCc1cc2ccc(OC)cc2[nH]c1=O,341,-17% (inactive),25.1% (inactive),84.4%,-5.9% (inactive),91.4%,-0.464 (inactive),-0.000398 (inactive),0.00611 (inactive),-3.47% (inactive),98.8% (active)
CCc1nc2sc3ccccc3c(=O)c2c(=O)n1Cc1ccco1,577,14.3% (inactive),-3.1% (inactive),87.2%,4.8% (inactive),112%,-0.568 (inactive),-3.8e-05 (inactive),0.00576 (inactive),-14.6% (inactive),-14.8% (inactive)
COC(=O)c1cc(S(=O)(=O)N2CCC(C)CC2)ccc1F,552,-17% (inactive),-56.8% (inactive),112%,-24.3% (inactive),104%,-0.452 (inactive),-0.000117 (inactive),0.00608 (inactive),15.3% (inactive),29.4% (inactive)
O=C(CNC1CCCCCC1)Nc1ccc(S(=O)(=O)NC2CC2)cc1,727,-4.8% (inactive),3.3% (inactive),104%,-51.5% (inactive),108%,-0.49 (inactive),-5.4e-05 (inactive),0.00449 (inactive),11.1% (inactive),18.7% (inactive)
CCc1nnc(NC(=O)c2ccc(S(=O)(=O)N(CC(C)C)CC(C)C)cc2)o1,415,-1.4% (inactive),2.2% (inactive),94.8%,12.8% (inactive),81.5%,-0.507 (inactive),-1.1e-05 (inactive),0.00793 (inactive),8.12% (inactive),15.2% (inactive)
